Reference: the supplement of paper PMC11732987, “Enantioselective OTUD7B fragment discovery through chemoproteomics screening and high-throughput optimisation” (Communications Chemistry, 2025)

What was measured:
Test in all cases: log2 ratio of Biotin-Ahx-Ub-VS probe labelling (fragment/DMSO); higher = less target engagement (more negative = stronger competition), active = hit call of the paper (q ≤ 0.05, log2 ratio ≤ -1)
Conditions in all cases: compound concentration: 200 uM; treatment time: 3 h
[1] = target: USP34 (UniProt Q70CQ2)
Procedure, shortened: (§1)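 Each value is an average log2 ratio of fragment to vehicle, tested by unpaired t-test. The underlying Spectronaut label-free quantities were global-median-normalised, and only proteins with ≥2 unique peptides were included. Triplicate HEK293T lysate samples (495 µg) were exposed to fragment at 200 µM or vehicle for 3 h, then to Biotin-Ahx-Ub-VS at 0.5 µM final for 1 h, before NeutrAvidin enrichment of labelled DUBs, LysC and trypsin digestion, and diaPASEF LC-MS/MS.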

[2] = target: T1, USP36 (UniProt Q9P275)
T1 sequence (whole entry): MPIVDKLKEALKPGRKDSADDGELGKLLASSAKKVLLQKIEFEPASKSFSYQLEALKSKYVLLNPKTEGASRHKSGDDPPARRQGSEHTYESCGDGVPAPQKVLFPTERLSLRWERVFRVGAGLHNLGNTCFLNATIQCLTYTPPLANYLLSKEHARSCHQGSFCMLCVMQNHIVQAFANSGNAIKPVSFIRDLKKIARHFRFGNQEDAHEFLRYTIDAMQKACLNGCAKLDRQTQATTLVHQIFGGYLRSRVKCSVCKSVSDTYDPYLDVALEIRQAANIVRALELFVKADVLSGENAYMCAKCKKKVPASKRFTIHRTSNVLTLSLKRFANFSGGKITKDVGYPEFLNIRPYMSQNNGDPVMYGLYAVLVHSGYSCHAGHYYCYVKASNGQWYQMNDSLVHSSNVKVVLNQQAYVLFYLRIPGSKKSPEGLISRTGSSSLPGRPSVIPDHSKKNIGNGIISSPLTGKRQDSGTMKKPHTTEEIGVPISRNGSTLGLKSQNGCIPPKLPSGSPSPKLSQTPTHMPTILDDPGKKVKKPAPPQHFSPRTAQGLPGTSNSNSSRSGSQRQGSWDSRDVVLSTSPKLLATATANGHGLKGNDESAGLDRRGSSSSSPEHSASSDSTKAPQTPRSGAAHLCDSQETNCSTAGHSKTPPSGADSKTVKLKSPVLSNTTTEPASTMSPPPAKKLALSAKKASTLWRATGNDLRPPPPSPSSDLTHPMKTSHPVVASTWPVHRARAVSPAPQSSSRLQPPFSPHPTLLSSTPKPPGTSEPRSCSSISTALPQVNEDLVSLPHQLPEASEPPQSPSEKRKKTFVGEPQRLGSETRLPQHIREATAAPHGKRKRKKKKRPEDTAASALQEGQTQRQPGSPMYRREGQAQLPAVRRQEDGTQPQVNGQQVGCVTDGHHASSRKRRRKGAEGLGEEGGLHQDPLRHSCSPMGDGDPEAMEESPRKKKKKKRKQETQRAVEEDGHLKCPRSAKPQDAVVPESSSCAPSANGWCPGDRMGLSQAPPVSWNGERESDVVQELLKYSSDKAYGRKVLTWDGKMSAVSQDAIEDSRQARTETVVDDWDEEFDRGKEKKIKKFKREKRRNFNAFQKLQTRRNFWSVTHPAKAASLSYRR
Procedure, shortened: as §1

[3] = target: T2, USP38 (UniProt Q8NB14)
T2 sequence (whole entry): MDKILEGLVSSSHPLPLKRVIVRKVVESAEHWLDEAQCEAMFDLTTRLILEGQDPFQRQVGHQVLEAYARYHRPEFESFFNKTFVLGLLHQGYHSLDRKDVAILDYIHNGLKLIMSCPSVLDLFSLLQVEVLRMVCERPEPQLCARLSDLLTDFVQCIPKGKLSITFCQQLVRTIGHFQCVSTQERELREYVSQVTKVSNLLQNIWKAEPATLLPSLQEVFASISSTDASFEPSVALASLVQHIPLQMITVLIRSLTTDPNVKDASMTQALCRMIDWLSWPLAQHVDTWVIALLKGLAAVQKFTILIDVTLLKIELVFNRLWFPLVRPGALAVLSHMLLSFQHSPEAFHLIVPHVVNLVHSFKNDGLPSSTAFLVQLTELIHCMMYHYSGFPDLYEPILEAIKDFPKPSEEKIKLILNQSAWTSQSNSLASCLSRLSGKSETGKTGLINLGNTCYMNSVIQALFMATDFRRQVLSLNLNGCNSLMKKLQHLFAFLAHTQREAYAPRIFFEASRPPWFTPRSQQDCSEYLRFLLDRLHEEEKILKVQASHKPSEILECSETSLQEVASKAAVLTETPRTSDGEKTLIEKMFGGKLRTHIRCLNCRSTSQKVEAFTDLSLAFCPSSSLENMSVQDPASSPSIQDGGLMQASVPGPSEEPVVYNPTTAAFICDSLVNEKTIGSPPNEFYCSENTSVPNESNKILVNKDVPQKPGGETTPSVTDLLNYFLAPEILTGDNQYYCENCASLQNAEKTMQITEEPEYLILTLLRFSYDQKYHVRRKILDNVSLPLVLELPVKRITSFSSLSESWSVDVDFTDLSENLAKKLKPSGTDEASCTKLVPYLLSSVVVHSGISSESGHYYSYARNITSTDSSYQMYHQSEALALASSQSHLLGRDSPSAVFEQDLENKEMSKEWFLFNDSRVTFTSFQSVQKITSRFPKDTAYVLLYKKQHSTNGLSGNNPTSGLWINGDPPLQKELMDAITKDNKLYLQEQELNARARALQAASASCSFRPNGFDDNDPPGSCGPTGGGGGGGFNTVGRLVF
Procedure, shortened: as §1

[4] = target: T3, USP39 (UniProt Q53GS9)
T3 sequence (whole entry): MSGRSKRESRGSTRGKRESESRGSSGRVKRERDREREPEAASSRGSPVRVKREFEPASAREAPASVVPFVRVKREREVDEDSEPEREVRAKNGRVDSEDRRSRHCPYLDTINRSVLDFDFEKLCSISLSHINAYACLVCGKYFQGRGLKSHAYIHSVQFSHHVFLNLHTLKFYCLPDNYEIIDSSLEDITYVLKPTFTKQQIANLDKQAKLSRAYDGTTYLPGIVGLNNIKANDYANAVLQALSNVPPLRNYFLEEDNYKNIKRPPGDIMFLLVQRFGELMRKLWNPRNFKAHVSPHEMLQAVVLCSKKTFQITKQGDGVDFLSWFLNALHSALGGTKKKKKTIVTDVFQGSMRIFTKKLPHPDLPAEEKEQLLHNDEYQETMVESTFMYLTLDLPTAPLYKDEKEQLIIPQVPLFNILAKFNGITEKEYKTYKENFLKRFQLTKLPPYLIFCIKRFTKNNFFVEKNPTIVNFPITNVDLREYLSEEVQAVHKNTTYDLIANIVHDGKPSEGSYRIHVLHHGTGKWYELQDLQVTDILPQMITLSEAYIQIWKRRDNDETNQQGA
Procedure, shortened: as §1

[5] = target: T4, USP4 (UniProt Q13107)
T4 sequence (whole entry): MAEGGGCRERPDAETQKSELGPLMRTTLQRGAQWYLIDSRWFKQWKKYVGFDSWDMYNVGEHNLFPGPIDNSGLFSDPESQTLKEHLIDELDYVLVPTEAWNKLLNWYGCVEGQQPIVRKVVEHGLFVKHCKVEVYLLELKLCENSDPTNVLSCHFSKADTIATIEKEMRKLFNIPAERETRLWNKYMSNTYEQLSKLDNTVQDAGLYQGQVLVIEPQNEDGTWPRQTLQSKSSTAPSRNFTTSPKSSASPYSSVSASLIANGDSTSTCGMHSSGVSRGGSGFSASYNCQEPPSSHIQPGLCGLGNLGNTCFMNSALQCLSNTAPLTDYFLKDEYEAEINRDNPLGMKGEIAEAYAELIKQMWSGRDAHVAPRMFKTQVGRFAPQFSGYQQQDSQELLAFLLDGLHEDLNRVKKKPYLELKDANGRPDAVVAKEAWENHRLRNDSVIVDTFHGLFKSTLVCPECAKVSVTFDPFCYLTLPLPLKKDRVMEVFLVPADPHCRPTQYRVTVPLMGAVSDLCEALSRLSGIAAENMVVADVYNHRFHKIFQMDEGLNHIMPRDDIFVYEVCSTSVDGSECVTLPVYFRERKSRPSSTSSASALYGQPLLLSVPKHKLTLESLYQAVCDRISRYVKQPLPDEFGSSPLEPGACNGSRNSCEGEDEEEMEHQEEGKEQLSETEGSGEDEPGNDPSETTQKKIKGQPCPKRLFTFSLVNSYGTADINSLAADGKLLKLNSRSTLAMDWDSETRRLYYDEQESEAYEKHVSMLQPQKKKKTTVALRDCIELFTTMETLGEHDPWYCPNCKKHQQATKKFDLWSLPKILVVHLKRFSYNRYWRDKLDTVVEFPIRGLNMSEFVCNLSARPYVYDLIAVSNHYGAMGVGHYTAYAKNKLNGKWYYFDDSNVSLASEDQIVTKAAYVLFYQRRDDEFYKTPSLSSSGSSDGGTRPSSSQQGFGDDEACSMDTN
Procedure, shortened: as §1

Measured: log2 ratio of Biotin-Ahx-Ub-VS probe labelling

Sequence of USP34 (Q70CQ2 whole entry, the tested form may be a part): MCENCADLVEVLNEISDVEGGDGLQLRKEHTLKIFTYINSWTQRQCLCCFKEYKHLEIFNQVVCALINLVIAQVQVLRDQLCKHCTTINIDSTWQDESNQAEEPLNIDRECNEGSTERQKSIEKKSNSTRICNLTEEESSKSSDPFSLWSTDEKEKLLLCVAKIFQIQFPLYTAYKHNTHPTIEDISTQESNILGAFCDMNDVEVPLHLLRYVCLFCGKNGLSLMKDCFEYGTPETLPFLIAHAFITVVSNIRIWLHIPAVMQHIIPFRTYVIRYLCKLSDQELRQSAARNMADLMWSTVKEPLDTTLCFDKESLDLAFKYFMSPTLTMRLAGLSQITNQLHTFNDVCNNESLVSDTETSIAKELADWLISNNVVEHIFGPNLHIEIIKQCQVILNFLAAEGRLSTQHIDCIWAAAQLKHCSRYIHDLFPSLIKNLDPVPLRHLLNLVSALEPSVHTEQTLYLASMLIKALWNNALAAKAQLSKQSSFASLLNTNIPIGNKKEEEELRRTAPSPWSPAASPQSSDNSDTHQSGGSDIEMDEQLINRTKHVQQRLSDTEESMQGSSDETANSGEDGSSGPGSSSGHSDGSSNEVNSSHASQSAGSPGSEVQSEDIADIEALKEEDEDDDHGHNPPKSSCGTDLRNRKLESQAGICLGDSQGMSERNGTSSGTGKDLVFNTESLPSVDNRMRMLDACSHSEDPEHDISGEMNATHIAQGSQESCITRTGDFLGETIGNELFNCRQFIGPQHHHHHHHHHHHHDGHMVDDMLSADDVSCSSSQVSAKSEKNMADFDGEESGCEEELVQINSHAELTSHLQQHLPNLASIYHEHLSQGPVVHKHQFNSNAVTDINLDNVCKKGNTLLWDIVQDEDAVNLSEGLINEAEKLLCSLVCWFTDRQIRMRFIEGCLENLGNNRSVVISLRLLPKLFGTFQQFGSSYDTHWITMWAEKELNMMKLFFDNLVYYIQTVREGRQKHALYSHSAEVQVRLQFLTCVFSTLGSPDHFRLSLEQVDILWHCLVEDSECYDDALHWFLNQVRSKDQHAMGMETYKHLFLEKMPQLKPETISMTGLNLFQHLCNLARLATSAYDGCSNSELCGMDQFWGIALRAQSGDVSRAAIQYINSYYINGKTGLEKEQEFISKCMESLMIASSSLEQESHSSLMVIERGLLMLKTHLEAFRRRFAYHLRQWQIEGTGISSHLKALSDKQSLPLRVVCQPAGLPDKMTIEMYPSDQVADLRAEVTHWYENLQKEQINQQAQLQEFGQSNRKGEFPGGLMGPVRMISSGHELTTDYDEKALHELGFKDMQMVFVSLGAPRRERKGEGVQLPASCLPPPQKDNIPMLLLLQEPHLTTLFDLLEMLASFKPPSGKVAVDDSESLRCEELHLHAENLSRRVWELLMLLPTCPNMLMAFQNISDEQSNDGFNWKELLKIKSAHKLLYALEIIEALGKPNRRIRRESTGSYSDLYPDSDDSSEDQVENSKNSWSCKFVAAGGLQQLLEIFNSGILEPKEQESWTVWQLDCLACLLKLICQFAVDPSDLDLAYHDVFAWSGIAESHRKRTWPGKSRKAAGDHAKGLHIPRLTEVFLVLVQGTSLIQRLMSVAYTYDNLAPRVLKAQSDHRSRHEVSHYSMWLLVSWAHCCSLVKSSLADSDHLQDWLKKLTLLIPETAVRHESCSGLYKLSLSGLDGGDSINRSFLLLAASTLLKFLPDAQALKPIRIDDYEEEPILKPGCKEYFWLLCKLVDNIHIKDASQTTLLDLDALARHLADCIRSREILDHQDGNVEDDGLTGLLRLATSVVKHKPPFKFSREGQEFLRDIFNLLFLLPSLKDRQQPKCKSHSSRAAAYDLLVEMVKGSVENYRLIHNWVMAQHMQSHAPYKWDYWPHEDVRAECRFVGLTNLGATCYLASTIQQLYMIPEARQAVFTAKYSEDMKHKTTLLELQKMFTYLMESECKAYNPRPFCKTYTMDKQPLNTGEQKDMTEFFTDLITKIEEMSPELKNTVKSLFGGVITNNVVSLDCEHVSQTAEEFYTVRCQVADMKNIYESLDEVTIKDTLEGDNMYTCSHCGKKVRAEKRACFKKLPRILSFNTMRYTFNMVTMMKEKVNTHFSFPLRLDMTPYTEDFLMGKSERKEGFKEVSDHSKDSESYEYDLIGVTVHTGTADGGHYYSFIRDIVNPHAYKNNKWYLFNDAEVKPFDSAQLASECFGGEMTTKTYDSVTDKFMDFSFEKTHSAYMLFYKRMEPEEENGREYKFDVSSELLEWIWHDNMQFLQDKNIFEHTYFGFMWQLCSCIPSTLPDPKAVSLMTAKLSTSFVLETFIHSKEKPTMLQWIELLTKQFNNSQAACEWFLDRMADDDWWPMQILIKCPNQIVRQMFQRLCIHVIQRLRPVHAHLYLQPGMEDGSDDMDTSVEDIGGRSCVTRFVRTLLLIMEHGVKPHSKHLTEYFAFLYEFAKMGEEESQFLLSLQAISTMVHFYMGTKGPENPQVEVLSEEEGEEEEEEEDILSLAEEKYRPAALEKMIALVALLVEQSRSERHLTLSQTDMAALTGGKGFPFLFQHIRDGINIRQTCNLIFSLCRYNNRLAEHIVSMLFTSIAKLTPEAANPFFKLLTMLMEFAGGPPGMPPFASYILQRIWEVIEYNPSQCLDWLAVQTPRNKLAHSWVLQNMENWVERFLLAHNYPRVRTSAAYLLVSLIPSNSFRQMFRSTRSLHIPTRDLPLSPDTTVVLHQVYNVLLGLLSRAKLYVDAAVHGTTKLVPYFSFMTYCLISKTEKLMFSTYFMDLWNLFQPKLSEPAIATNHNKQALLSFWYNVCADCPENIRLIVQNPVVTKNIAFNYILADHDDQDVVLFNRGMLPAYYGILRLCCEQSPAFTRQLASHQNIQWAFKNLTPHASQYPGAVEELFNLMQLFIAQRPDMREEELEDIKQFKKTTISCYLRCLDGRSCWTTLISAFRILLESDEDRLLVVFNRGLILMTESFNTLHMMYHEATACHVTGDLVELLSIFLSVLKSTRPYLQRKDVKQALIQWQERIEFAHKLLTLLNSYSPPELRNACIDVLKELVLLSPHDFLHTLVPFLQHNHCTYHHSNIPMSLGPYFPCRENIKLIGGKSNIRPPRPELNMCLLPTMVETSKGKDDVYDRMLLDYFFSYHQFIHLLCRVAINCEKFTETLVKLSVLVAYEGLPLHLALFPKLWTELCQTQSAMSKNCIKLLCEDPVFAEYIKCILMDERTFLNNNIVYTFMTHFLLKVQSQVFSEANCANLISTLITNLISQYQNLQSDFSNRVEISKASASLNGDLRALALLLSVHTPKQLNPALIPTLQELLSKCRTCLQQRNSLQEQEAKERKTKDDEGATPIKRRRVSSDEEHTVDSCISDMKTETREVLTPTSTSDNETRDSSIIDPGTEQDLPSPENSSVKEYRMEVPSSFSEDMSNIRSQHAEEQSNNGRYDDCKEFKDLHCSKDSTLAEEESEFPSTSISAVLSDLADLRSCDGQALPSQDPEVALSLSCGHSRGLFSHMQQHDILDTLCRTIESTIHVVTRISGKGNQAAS

Cl.O=C(CCl)N1CCc2ncncc2C1
inactive: [1] -0.136 | [2] 0.0811 | [3] -0.0489 | [4] 0.321 | [5] -0.201
